Assay results: PubChem BioAssay (Tox21)
Records with an inconclusive call do not appear. The source made the active and inactive calls. Unless noted, calls follow the shape of the dose curve; as a rule, active = well fitted cell-killing curve with a large enough effect in the repeat runs; inconclusive = weak or mixed curves, or effect the other way; inactive = no such curve, though single readings can be large or run the other way.

Biological target: Peroxisome proliferator-activated receptor gamma (Homo sapiens) (UniProt P37231)
Test: qHTS assay to identify small molecule agonists of the peroxisome proliferator-activated receptor gamma (PPARg) signaling pathway (AID 743094; active = well fitted activation curve with a large enough effect in the signal ratio in the repeat runs, not every such curve was filed as active; the % refers to the signal ratio)
Details: HEK293H PPARg-UAS-bla, beta-lactamase FRET ratio, 17 h; series mostly up to 57 µM; activation: at the top concentration
In short: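 Fluorescence-based beta-lactamase readout in HEK293H PPARg UAS-bla cells after 17 h compound exposure (37C) and 1 h B/G FRET substrate incubation at room temperature.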
% is scaled to controls: 0 for no effect and ±100 for the full control effect.

Chain of Peroxisome proliferator-activated receptor gamma (Homo sapiens) (P37231 whole entry, looked up): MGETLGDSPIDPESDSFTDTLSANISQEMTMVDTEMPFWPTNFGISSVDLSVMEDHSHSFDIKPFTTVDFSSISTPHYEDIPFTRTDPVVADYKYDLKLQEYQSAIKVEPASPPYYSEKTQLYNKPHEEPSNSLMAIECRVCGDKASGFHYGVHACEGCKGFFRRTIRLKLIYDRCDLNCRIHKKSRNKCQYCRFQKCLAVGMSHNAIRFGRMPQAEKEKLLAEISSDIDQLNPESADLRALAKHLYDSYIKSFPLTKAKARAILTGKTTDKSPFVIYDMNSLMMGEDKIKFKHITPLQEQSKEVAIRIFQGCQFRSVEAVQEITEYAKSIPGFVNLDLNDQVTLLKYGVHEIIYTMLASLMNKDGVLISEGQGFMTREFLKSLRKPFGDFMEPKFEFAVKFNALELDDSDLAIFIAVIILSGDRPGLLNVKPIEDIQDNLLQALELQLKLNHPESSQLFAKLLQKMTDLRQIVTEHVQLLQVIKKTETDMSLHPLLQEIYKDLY

Structure (SMILES) | activation | outcome
N=C(N)c1ccc(OCCCOc2ccc(C(=N)N)cc2)cc1 | -5.3% (inactive) | 
CCCCCCCCCCCCCC=O | -7.22% [at 7.08 µM] (inactive) | 
NC(=O)COCCN1CCN(C(c2ccccc2)c2ccc(Cl)cc2)CC1 (stereo not given) | -4.66% (inactive) | 
Cc1c(O)cccc1O | -5.69% [at 78.9 µM] (inactive) | 
COC(=O)C1=C(C)NC(C)=C(C(=O)OC)C1c1ccccc1[N+](=O)[O-] | 0.374% (inactive) | 
CC(=O)OC/C=C(\C)CC/C=C(\C)CCC=C(C)C | 2.26% (inactive) | 
CC(=O)CC(C)C | 0.0255% (inactive) | 
c1cnc(N2CCN(Cc3ccc4c(c3)OCO4)CC2)nc1 | 0.707% (inactive) | 
CCOC(=O)[C@H](CCc1ccccc1)N[C@@H](C)C(=O)N1[C@H](C(=O)O)C[C@@H]2CCC[C@@H]21 | -0.16% (inactive) | 
CCOC(=O)Nc1ccc(NCc2ccc(F)cc2)nc1N |  | inactive
COC(=O)[C@@H](N)Cc1ccc(O)c(O)c1 | -0.48% (inactive) | 
COC(=O)c1ccc(C)cc1C1=NC(C)(C(C)C)C(=O)N1 (stereo not given) | -0.707% (inactive) | 
C=CCS(=O)(=O)O | -0.365% (inactive) | 
NC(=O)c1ccc(N)cc1 | -1.12% (inactive) | 

Biological target: Peroxisome proliferator-activated receptor gamma (Homo sapiens) (UniProt P37231)
Test: qHTS assay to identify small molecule antagonists of the peroxisome proliferator-activated receptor gamma (PPARg) signaling pathway (AID 743191; calls by dose curve; also: nearly all actives have a fitted effect of over 30% in size)
Details: HEK293H PPARg-UAS-bla, beta-lactamase ratio, antagonist, 17 h; series mostly up to 62.6 µM; ratio activity, negative = inhibition: at the top concentration
In short: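 Beta-lactamase reporter under UAS control in HEK293H PPARg-bla cells; compound treatment 17 h at 37C. Read-out: fluorescence intensity after 1 h room-temperature incubation with LiveBLAzer B/G FRET substrate.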

Structure (SMILES) | ratio activity, negative = inhibition
N=C(N)c1ccc(OCCCOc2ccc(C(=N)N)cc2)cc1 | -0.163% (inactive)
CCCCCCCCCCCCCC=O | -1.51% [at 5.95 µM] (inactive)
NC(=O)COCCN1CCN(C(c2ccccc2)c2ccc(Cl)cc2)CC1 (stereo not given) | 0% (inactive)
Cc1c(O)cccc1O | 11.2% [at 81.1 µM] (inactive)
COC(=O)C1=C(C)NC(C)=C(C(=O)OC)C1c1ccccc1[N+](=O)[O-] | 7.34% (inactive)
CC(=O)OC/C=C(\C)CC/C=C(\C)CCC=C(C)C | 3.53% (inactive)
CC(=O)CC(C)C | -2.58% (inactive)
c1cnc(N2CCN(Cc3ccc4c(c3)OCO4)CC2)nc1 | -1.84% (inactive)
CCOC(=O)[C@H](CCc1ccccc1)N[C@@H](C)C(=O)N1[C@H](C(=O)O)C[C@@H]2CCC[C@@H]21 | -15% (inactive)
O=C(CCCN1CCC(O)(c2cccc(C(F)(F)F)c2)CC1)c1ccc(F)cc1 | -15.4% (inactive)
CCOC(=O)Nc1ccc(NCc2ccc(F)cc2)nc1N | -7.88% (inactive)
COC(=O)c1ccc(C)cc1C1=NC(C)(C(C)C)C(=O)N1 (stereo not given) | 4.5% (inactive)
C=CCS(=O)(=O)O | 5.83% (inactive)
NC(=O)c1ccc(N)cc1 | 8.29% (inactive)

System: not listed separately
Test: qHTS assay to identify small molecule antagonists of the peroxisome proliferator-activated receptor gamma (PPARg) signaling pathway - cell viability counter screen (AID 743194); also: nearly all actives have a fitted effect of over 55% in size
Details: PPARg-bla HEK293H viability, CellTiter-Glo luminescence, 17 h, co-treated with 50 nM rosiglitazone; series mostly up to 62.6 µM; activity change, negative = cytotoxicity: at the top concentration
In short: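 Viability was measured as CellTiter-Glo luminescence in GeneBLAzer PPARg UAS-bla HEK293H cells. These cells had been exposed 17 h at 37 C to compounds together with rosiglitazone at 50 nM final, with the beta-lactamase readout taken in the same wells.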

Structure (SMILES) | activity change, negative = cytotoxicity | outcome
CCCCCCCCCCCCCC=O | 14.4% [at 5.95 µM] (inactive) | 
CS(=O)(=O)O | 6.14% [at 81.1 µM] (inactive) | 
Cc1ccc(Cl)cc1Cl | 0.762% (inactive) | 
CN1CCN(c2cc3c(cc2F)c(=O)c(C(=O)O)cn3-c2ccc(F)cc2)CC1 | 6.48% (inactive) | 
CC(=O)Nc1c(I)cc(I)c(C(=O)O)c1I | -8.74% (inactive) | 
O=C1CCCCCCCCCCCN1 |  | inactive
CCOC(=O)c1c(C)n(C)c2ccc(O)cc12 | -2.96% (inactive) | 
CO/N=C(/C(=O)N[C@@H]1C(=O)N2C(C(=O)OCOC(=O)C(C)(C)C)=C(C)CS[C@H]12)c1csc(N)n1 | 0.636% (inactive) | 
CCN1CCC[C@H]1CNC(=O)c1c(O)c(Cl)cc(Cl)c1OC | 0.939% (inactive) | 
COC(=O)C1=C(C)NC(C)=C(C(=O)OC)C1c1ccccc1[N+](=O)[O-] |  | inactive
CC(=O)OC/C=C(\C)CC/C=C(\C)CCC=C(C)C | -2.24% (inactive) | 
CC(=O)CC(C)C | -17.9% (inactive) | 
c1cnc(N2CCN(Cc3ccc4c(c3)OCO4)CC2)nc1 | 15.3% (inactive) | 
CCOC(=O)[C@H](CCc1ccccc1)N[C@@H](C)C(=O)N1[C@H](C(=O)O)C[C@@H]2CCC[C@@H]21 | -8.64% (inactive) | 
CC(C)CNCC(C)C | -22.8% (inactive) | 
O=C(CCCN1CCC(O)(c2cccc(C(F)(F)F)c2)CC1)c1ccc(F)cc1 | -28% (inactive) | 
NS(=O)(=O)c1cc(C(=O)O)cc(N2CCCC2)c1Oc1ccccc1 | -0.412% (inactive) | 
CCOC(=O)Nc1ccc(NCc2ccc(F)cc2)nc1N | 22.1% (inactive) | 
CCN(Cc1ccncc1)C(=O)C(CO)c1ccccc1 (stereo not given) | 6.66% (inactive) | 
COC(=O)[C@@H](N)Cc1ccc(O)c(O)c1 | -17.4% (inactive) | 
COC(=O)c1ccc(C)cc1C1=NC(C)(C(C)C)C(=O)N1 (stereo not given) | 5.3% (inactive) | 
C=CCS(=O)(=O)O | -21.9% (inactive) | 
NC(=O)c1ccc(N)cc1 | -0.0987% (inactive) | 
CC(C)OC(=O)c1ccccc1 | 1.3% [at 81.1 µM] (inactive) | 
CCCCOCCOCCOCc1cc2c(cc1CCC)OCO2 | -1.02% (inactive) | 
CC1(C)CO[C@@H](CC(=O)O)CN1 | 20.4% (inactive) | 
CC(C)(c1ccc(O)cc1)c1ccc(O)cc1 | 1.06% (inactive) | 
